Results filed as inconclusive are left out. Where a call stands in place of a potency, no number is given. Active and inactive are the calls of the source. Calls follow the shape of the dose curve; as a rule, active = well fitted inhibition curve with a large enough effect in the repeat runs; inconclusive = weak or mixed curves; inactive = no such curve, though single readings can be large or run the other way.
biological target: Cytochrome P450 2C9 (Homo sapiens) (UniProt P11712); test: Cytochrome P450 family 2 subfamily C member 9 (CYP2C9) small molecule antagonists: luciferase biochemical (cell-free) qHTS assay (AID 1645842); details: P450-Glo CYP2C9 enzyme assay, luciferin luminescence; series mostly up to 57.4 µM; also: nearly all actives have a fitted effect of over 55% in size
Experimental: National Center for Advancing Translational Sciences [NCATS] Assay Overview: Cytochrome P450 (CYP) enzymes are membrane-bound hemeproteins that play a key role in metabolism of drugs and xenobiotics. Assaying the effect of chemicals on CYP isozymes is useful to minimize the adverse drug reactions and toxicities in drug development process. Chemical compounds were tested for their effect on CYP enzyme activities by using P450-Glo (TM) screening systems (Promega Corporation, Madison, WI). These systems provide a luminescent method containing proluciferin substrates and are converted to luciferin products by CYP isozymes. The luciferin products formed are detected with a luciferin detection reagent, and the amount of light produced is proportional to CYP activity. P450-Glo (TM) CYP2C9 screening system (Catalog. No. V9790) was used to detect the compounds that interfere in CYP2C9 activity.
Assay Protocol Summary: Two ul of enzyme-substrate mix supplemented with 0.4% Bovine Serum Albumin was dispensed into medium binding white/solid 1536-well plates (Greiner Bio-One North America Inc., Monroe, NC) using a Flying Reagent Dispenser (FRD, Aurora Discovery, San Diego, CA). […] The assay plates were incubated at room temperature for 10 min. Then 2 ul of NADPH regeneration solution was added to each well of the assay plates using an FRD and incubated at 37C for 1 h. The reaction was stopped by adding 4 ul of detection reagent using an FRD and after 20 min incubation at room temperature, the luminescence signal was measured using a ViewLux plate reader (Perkin Elmer, Shelton, CT). Data were expressed as relative luminescence units.
Potency is read from the fitted curve at half-maximal effect.

Cytochrome P450 2C9 (Homo sapiens), sequence (P11712 whole entry, looked up): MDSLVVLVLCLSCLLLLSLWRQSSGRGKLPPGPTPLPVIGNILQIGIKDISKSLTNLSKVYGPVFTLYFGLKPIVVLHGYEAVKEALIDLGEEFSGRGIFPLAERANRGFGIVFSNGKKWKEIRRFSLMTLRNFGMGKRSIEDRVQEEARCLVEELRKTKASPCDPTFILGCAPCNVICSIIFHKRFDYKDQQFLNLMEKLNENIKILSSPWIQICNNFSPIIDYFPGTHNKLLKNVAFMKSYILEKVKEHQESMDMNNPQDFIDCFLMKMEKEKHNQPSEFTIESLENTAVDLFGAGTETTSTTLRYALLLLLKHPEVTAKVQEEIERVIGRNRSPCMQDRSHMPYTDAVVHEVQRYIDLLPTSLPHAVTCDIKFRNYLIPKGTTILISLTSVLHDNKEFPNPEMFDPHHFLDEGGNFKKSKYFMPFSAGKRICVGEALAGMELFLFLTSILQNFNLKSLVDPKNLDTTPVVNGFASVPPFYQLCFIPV

Which Potency does the source give for `CCN=C1Nc2ccc(Cl)cc2C(C)(c2ccccc2)O1` (stereo unspecified) here?
The Potency was 9.52 µM (active).

How did the Potency turn out when `CCN(CC)N(O)N=O` was run?
The Potency was “inactive”.

For `N#CC(O[C@@H]1O[C@H](CO[C@@H]2O[C@H](CO)[C@@H](O)[C@H](O)[C@H]2O)[C@@H](O)[C@H](O)[C@H]1O)c1ccccc1` (stereo partly specified), which Potency is on record?
Its Potency is “inactive”.

With `CCN1CCN(C(c2ccc(Cl)cc2)c2ccc(Cl)cc2)CC1` as the molecule, how does the Potency read?
The Potency was “inactive”.

`CNC(C)[C@@H](O)c1ccc(O)cc1` (stereo partly specified) was tested. Which Potency did it give?
The Potency was “inactive”.

For `CC(=O)Oc1ccc(Cl)c2cccnc12`, which Potency is on record?
Its Potency is “inactive”.

Which Potency does the source give for `CN(C)[C@@H]1C(=O)C(C(N)=O)C(=O)[C@@]2(O)C(=O)C3C(=O)c4c(O)ccc(Cl)c4[C@@](C)(O)C3C[C@@H]12` (stereo partly specified) here?
Its Potency is “inactive”.

`C=CCC1(CC(C)C)C(=O)NC(=O)NC1=O` was tested. Which Potency did it give?
The Potency was “inactive”.

How did the Potency turn out when `Cc1ccccc1[C@@H](C(=O)NC1CCCCC1)N(C(=O)Cn1ccnc1C)c1cccc(F)c1` was run?
Its Potency is “inactive”.

For `CCOc1ccc(NC(=O)Cn2cc(C(=O)c3ccccc3)c3ccccc32)cc1`, which Potency is on record?
Its Potency is 16.9 µM (active).

For `O=[As]O[As]=O` (stereo unspecified), which Potency is on record?
Its Potency is “inactive”.

With `CCOC(=O)/C=C/[C@H](C[C@@H]1CCNC1=O)NC(=O)[C@@H](CC(=O)[C@@H](NC(=O)c1cc(C)on1)C(C)C)Cc1ccc(F)cc1` as the molecule, how does the Potency read?
Its Potency is 4.77 µM (active).

How did the Potency turn out when `CC1(C)[C@H](C=C(Cl)Cl)[C@@H]1C(=O)OCc1c(F)c(F)cc(F)c1F` was run?
The Potency was 12 µM (active).

How did the Potency turn out when `C[C@]12C[C@@H]3S[C@H]3C[C@@H]1CC[C@H]1[C@H]3CC[C@@H](O)[C@@]3(C)CC[C@@H]12` was run?
The Potency was 0.107 µM (active).

How did the Potency turn out when `CC=CC1C(C(=O)OCc2c(F)c(F)c(COC)c(F)c2F)C1(C)C` (stereo unspecified) was run?
The Potency was 10.7 µM (active).

Which Potency does the source give for `CCOC(=O)C=C(C)C=CC[C@@H](C)CCCC(C)C` here?
The Potency was 10.7 µM (active).

How did the Potency turn out when `CC(Cc1ccc2c(c1)OCO2)NCC(O)c1ccc(O)c(O)c1` (stereo unspecified) was run?
The Potency was 15.1 µM (active).

With `CC(C)(N)Cc1ccccc1` as the molecule, how does the Potency read?
The Potency was “inactive”.

For `NCCS[As](SCCN)c1ccc(Nc2nc(N)nc(N)n2)cc1`, which Potency is on record?
Its Potency is “inactive”.

For `C[C@@H](C1CC[C@@]2(O)C3=CC(=O)[C@@H]4C[C@@H](O)[C@@H](O)C[C@]4(C)[C@H]3CC[C@]12C)[C@H](O)CCC(C)(C)O` (stereo partly specified), which Potency is on record?
Its Potency is “inactive”.

With `CC1=NCCc2c1[nH]c1cc(O)ccc21` as the molecule, how does the Potency read?
The Potency was “inactive”.
